Screening results: PubChem BioAssay, National Center for Advancing Translational Sciences (NCATS)
Pf growth 96h: P. falciparum growth inhibition at 96 hour, primary screen for plastid delayed-death inhibitors; actives 6.9% (n = 320,000); P. falciparum luciferase reporter growth, 96 h; Potency, µM (doses to about 28.7 µM), for the others: at the highest dose activity change, negative = inhibition, usual class: inhibitors; AID 504834; active means well fitted inhibition curve with a large enough effect; inconclusive means small, poorly fitted or top-dose-only effect, or another doubt; inactive means no such curve, though single readings can be large or run the other way; further: on the % scale 0 is the no-effect control and ±100 the full control effect
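96 h incubation, 37 C, 5% CO2, of luciferase-reporter P. falciparum-infected RBCs (2% hematocrit, 0.05% parasitemia final) with test compounds; endpoint luminescence.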
Pf growth 48h: P. falciparum growth inhibition at 48 hours (one generation). Potency, µM (highest dose often 28.7 µM), without a hit: top-dose activity change, negative = inhibition, hits mostly inhibitors. AID 504832. P. falciparum luciferase growth in erythrocytes, 48 h. actives 5.9% (n = 310,000); active means well fitted inhibition curve with a large enough effect; inconclusive means small, poorly fitted or top-dose-only effect, or another doubt; inactive means no such curve, though single readings can be large or run the other way; further: on the % scale 0 is the no-effect control and ±100 the full control effect
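Read-out is firefly luciferase luminescence from an integrated reporter in P. falciparum, so falling signal marks reduced parasite growth. Infected erythrocytes were at 2% hematocrit and 0.1% parasitemia (final) in Albumax-supplemented RPMI 1640.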
SARS PLP yeast: inhibitors of SARS-CoV papain-like protease in yeast; AID 485353; actives 0.19% (n = 330,000); S. cerevisiae expressing SARS-CoV PLpro, growth rescue; Potency, µM (titrated, usually from 32.9 µM), for the others: at the top dose activity, positive = growth rescue, usual class: activators; further: 0% is about no effect; nearly all actives have a fitted effect of over 55% in size
NS1 function inh: inhibitors of influenza NS1 protein function; AID 2326; Potency, µM (top dose mostly 46.1 µM), inactives show top-dose activity, positive = more growth; actives 0.4% (n = 270,000); further: actives are rising curves; nearly all actives have a fitted effect of over 50% in size
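S. cerevisiae expressing influenza A NS1, grown in glucose, washed, then diluted 1:100 into pH 6.0 -URA galactose medium with 23 nl compound. Growth recovery read as OD600; NS1-free strain serves as control.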
The depositor's hits bear a star; ? = inconclusive; · = no result shown; [ ] = remark or other dose. Hits are enriched below; roughly 10% of the tested compounds scored in any of these assays. Unless noted, the call rests on the fitted dose curve. Potency means the concentration at half of the fitted maximal effect.

SMILES | Pf growth 96h | Pf growth 48h | SARS PLP yeast | NS1 function inh
CCOC(=O)C1CCN(C(=O)c2ccc(OC)cc2OC)CC1 | 13µM* | 4% | 3% | -3%
Cc1ccc(NC(=O)CNC(=O)c2cccs2)c(O)c1 | ? | 45% | 2% | ·
COCc1c(C(=O)NCC2COc3ccccc3O2)oc2ccccc12 (stereo unspecified) | ? | 12µM* | 0% | ·
c1ccc(-n2cnnn2)cc1 | -16% | -9% | · | ·
COc1cc(/C=N/NC(N)=S)ccc1OC(=O)c1ccc(C)cc1 | · | 20% | 17% | -7%
O=C(NCc1ccccn1)C1CC(c2ccc(F)cc2)=NO1 (stereo unspecified) | 2.9µM* | · | -3% | -3%
COc1ccc(CNC(=O)c2ccc(CN3CCOCC3)cc2)cc1 | ? | 14% | -3% | 8%
Cn1c2ccccc2c(=O)c2c(=O)n(C3CCCCC3)c(-c3ccco3)nc21 | 4.1µM* | 4.7µM* | 11% | 8%
CCOC(=O)CSc1nc2cc(C(=O)NCc3ccco3)ccc2c(=O)n1C1CCCCC1 | -2% | 5.9µM* | 1% | 1%
O=C(NC1CCCC1)c1ccc([N+](=O)[O-])s1 | 10µM* | 1% | -19% | ·
O=C(NCc1cnc2ccccn12)C1CCC(=O)N(Cc2cccc(F)c2)C1 (stereo unspecified) | ? | 7% | ? | 2%
O=C(NCCN1CCCCCC1)C1CC(=O)N(CCc2ccccc2)C1 (stereo unspecified) | 16% | 4% | -3% | -3%
CN1CCN(C2=C(NS(=O)(=O)c3cccs3)C(=O)c3ccccc3C2=O)CC1 | ? | ? | 0% | 3%
CCN(CC)CCN1CCn2c3c(c4cc(C)ccc42)CCCC31 (stereo unspecified) | 9.3µM* | 3.7µM* | -3% | 24%
O=c1c2ccccc2c(C=NCCCN2CCOCC2)c(O)n1Cc1ccccc1 | -12% | 10µM* | 3% | -12%
CCN(CC)S(=O)(=O)c1cc(NC(=O)C2CC(=O)N(Cc3ccccc3)C2)ccc1Cl (stereo unspecified) | ? | 10µM* | 0% | ·
CCCCCCCCCC[n+]1cccc2c3ccccc3ccc21 | ? | 2.1µM* | -31% | ·
CC(=O)NCCc1ccc(S(=O)(=O)N2CCN(c3nc(-c4ccccc4)c(C)s3)CC2)cc1 | 4.1µM* | 3.7µM* | -1% | 7%
CCN(CC)S(=O)(=O)c1ccc2oc(C(=O)N3CCCCCC3)c(C)c2c1 | -5% | 13µM* | -6% | -41%
CCC(C)(C)n1nnnc1CN(Cc1ccc(Cl)cc1)Cc1ccco1 | ? | 10µM* | -25% | -49%
Cc1nn(C)cc1CNC(=O)/C=C/c1cnn(C)c1 | 8% | 5% | 6% | 7%
CC(NC(=O)c1ccccc1)C(=O)OCn1nnc2ccccc2c1=O (stereo unspecified) | ? | -7% | 9% | ·
CN(C(=O)CN1C(=O)c2ccccc2S1(=O)=O)C1CCCCC1 | · | · | 1% | ·
CCOc1cc(C(=S)N2CCOCC2)ccc1OS(=O)(=O)c1ccccc1[N+](=O)[O-] | 5.9µM* | ? | -14% | 34%
Cc1ccc(Oc2ncccc2NC(=O)CC2(CC(=O)O)CCCC2)c2c1CCC2 | -1% | ? | 2% | -2%
SMILES | Pf growth 96h | Pf growth 48h | SARS PLP yeast | NS1 function inh
O=C(c1ccccc1)C(CCC(CN1CCOCC1)C(=O)c1ccccc1)CN1CCOCC1 (stereo unspecified) | ? | -21% | -20% | -31%
Cc1cnc(C(=O)OCC(=O)Nc2ccc(Br)cc2F)cn1 | 43% | 58% | -5% | ·
Clc1ccc(OCc2nn3c(C4CCCCC4)nnc3s2)c(Cl)c1 | 28% | 43% | -8% | -77%
CCCCC1CCC(C(=O)N(CCOC)c2c(N)n(CC(C)C)c(=O)[nH]c2=O)CC1 (stereo unspecified) | -10% | 12% | -1% | ·
CNC(=O)c1sc(N2N=C3/C(=C/c4ccccc4)CCCC3C2c2ccccc2)nc1C (stereo unspecified) | 3.3µM* | ? | 0% | 14%
CCc1ccccc1NC(=O)C1CCCN(c2nn3c(=O)cc(C)nc3s2)C1 (stereo unspecified) | 10µM* | ? | 4% | 10%
CC(NC(=O)CNC(=O)C1O[C@@H]2OC(C)(C)O[C@@H]2[C@H]2OC(C)(C)O[C@@H]12)C(=O)O (stereo partly specified) | 39% | 12% | 1% | ·
COc1cc(OC)cc(C(=O)NC(C(=O)NNC(=O)c2ccc(C)cc2)C(C)C)c1 (stereo unspecified) | 21% | 22% | -7% | ·
COc1ccc(CCN(Cc2ccccn2)C(=S)Nc2ccccc2F)cc1OC | 56% | -24% | 6% | ·
CCC(c1n[nH]c(=S)n1-c1ccccc1)N(C)C (stereo unspecified) | -6% | 12% | -3% | -8%
CCOc1ccc(CN(C(=O)c2cc3ccccc3oc2=O)C2CC2)cc1 | -9% | 12µM* | -1% | -25%
CCOC(=O)c1cccc(Nc2ncnc3ccc(C)cc23)c1 | 9.3µM* | 12µM* | -16% | -70%
CCCc1cc(=O)[nH]c(SCC(=O)NC(=O)c2ccccc2)n1 | 0.41µM* | 14% | 8% | -9%
CN(C)c1ccc(C(=O)/C=C/c2ccccc2)cc1 | 354% | 367% | -7% | ·
Cc1ccc(S(=O)(=O)N2CC3CCCC2C3)cc1 (stereo unspecified) | -33% | 1.7µM* | -2% | -1%
O=C1CCC([N+](=O)[O-])C(c2ccccc2C(F)(F)F)N1 (stereo unspecified) | ? | 0% | 1% | 0%
Cc1nn(C)c(C)c1S(=O)(=O)N(CC(=O)NCc1cccs1)c1ccc(C(C)C)cc1 | 9.3µM* | 1% | -10% | -88%
CCOc1cc(N2CCOCC2)c(OCC)cc1NC(=O)Cc1ccccc1OC | 7.4µM* | ? | 6% | 5%
COC(=O)/C(=C\c1ccc2c(c1)c1ccccc1n2C)NC(=O)c1ccccc1 | 1.2µM* | ? | -11% | 2%
CCN(C(=O)CN1C(=O)NC2(CCc3ccccc32)C1=O)C1CCCCC1 (stereo unspecified) | -12% | 2% | 0% | ·
CCN(CC)S(=O)(=O)c1cc(NC(=O)C2=COCCO2)ccc1Cl | 2% | ? | 0% | ·
CCCCn1c(=N)n(CC(O)COc2cccc(C)c2)c2ccccc21 (stereo unspecified) | ? | 7.4µM* | -6% | -12%
CCOc1ccc(NC(=O)c2ccccc2NC(=O)c2cccnc2)cc1 | ? | -19% | 1% | 11%
CC1CCc2nc(NC(=O)c3cc(C(C)(C)C)nn3C)sc2C1 (stereo unspecified) | 8.3µM* | ? | 1% | -21%
Cc1csc(=O)n1CCC(=O)OCC(=O)Nc1ccc(F)c(F)c1F | 6% | 1% | 10% | ·
CCOc1ccccc1Nc1ccnc2cc(Cl)ccc12 | 21% | 2.6µM* | -1% | -5%
C/C=C/CSc1nc2c(c(=O)[nH]c(=O)n2C)n1Cc1ccc(C)cc1 | ? | 13µM* | -3% | 7%
Cc1ccc(NC(=O)CN2C(=O)N/C(=C/c3ccc4c(c3)OCCO4)C2=O)cc1 | 13% | 24% | 2% | 13%
O=C(NC(=S)Nc1ccccc1)c1ccc(-c2ccccc2)cc1 | 1% | 58% | 9% | 13%
CCCOc1ccc(-c2c(C(=O)N/N=C(\C)c3ccncc3)nnn2-c2nonc2N)cc1 | 9.3µM* | ? | -2% | 29%
